# Measurements: the supplement of paper PMC12669032
# Unmarked numbers belong to inactive results.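 How the source made its calls: active = AUC reduced over 20% with Padj below 0.05 in at least 2 of 3 replicates; inactive = otherwise.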
# Legend:
# Assay in all cases: growth AUC relative to DMSO control (median of replicates) (fraction); higher = more growth (less inhibition), active = hit call of the paper
# Details in all cases: 20 µM; 24 h
# [1] = test system: Akkermansia muciniphila
# In short: (§1)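 Three biological replicates, each grown on a separate day, were combined as a median for every value. In each, a gut bacterial monoculture in mGAM started at OD600 0.05 and grew anaerobically at 37 °C with 20 µM compound (1% DMSO), with OD600 read hourly over 24 h. Area under the growth curve was normalised against the plate median of solvent-only wells, or against row and column medians on the industrial chemical plate, after the minimum OD was set to 0.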
# [2] = test system: Bacteroides caccae
# In short: as §1
# [3] = test system: Bacteroides clarus
# In short: as §1
# [4] = test system: Bacteroides dorei
# In short: as §1
# [5] = test system: Bacteroides stercoris
# In short: as §1
# [6] = test system: Bacteroides thetaiotaomicron
# In short: as §1
# [7] = test system: Bacteroides uniformis
# In short: as §1
# [8] = test system: Bifidobacterium longum subsp. longum
# In short: as §1
# [9] = test system: Clostridium difficile
# In short: as §1
# [10] = test system: Collinsella aerofaciens
# In short: as §1
# [11] = test system: Coprococcus comes
# In short: as §1
# [12] = test system: Escherichia coli ED1a
# In short: as §1
# [13] = test system: Escherichia coli IAI1
# In short: as §1
# [14] = test system: Eubacterium rectale
# In short: as §1
# [15] = test system: Fusobacterium nucleatum subsp. animalis
# In short: as §1
# [16] = test system: Lactobacillus gasseri
# In short: as §1
# [17] = test system: Lactobacillus paracasei
# In short: as §1
# [18] = test system: Odoribacter splanchnicus
# In short: as §1
# [19] = test system: Parabacteroides distasonis
# In short: as §1
# [20] = test system: Parabacteroides merdae
# In short: as §1
SMILES,growth AUC [1],growth AUC [2],growth AUC [3],growth AUC [4],growth AUC [5],growth AUC [6],growth AUC [7],growth AUC [8],growth AUC [9],growth AUC [10],growth AUC [11],growth AUC [12],growth AUC [13],growth AUC [14],growth AUC [15],growth AUC [16],growth AUC [17],growth AUC [18],growth AUC [19],growth AUC [20]
CON(C)C(=O)Nc1ccc(Cl)c(Cl)c1,0.949,1.05,1,1.04,0.954,1,1,0.953,0.999,1.06,1,1.02,0.977,0.95,0.936,1.01,0.996,0.981,1.01,1
CCOC(=O)OC1=C(c2cc(C)ccc2C)C(=O)NC12CCC(OC)CC2 (stereo not given),0.953,1,0.995,0.996,1.04,0.971,0.982,0.996,0.977,0.997,0.998,1.01,0.983,1.01,0.965,0.993,0.992,0.969,0.981,1.03
O=C(O)C(F)(F)C(F)(F)C(F)(F)C(F)(F)C(F)(F)C(F)(F)F,0.965,1.03,1,1.01,1,1,1.02,1.04,1,1.02,1,0.998,1,1.01,0.955,1.03,1.01,1,1.08,1.03
CCOc1cc(Oc2ccc(C(F)(F)F)cc2Cl)ccc1[N+](=O)[O-],1.08,0.966,1.01,0.917,0.905,1.01,0.992,1.03,0.993,0.881,0.602 (active),1.01,0.979,0.989,1.09,0.939,0.955,1.08,1.01,0.954
CCOC(=O)/C=C(C)/C=C/C[C@@H](C)CCCC(C)C,0.915,0.985,1.03,1.01,1.12,0.986,0.984,0.949,1.06,0.982,0.979,1,0.997,1.03,1.15,1.13,1.01,0.954,1.02,0.989
O=S(=O)(c1ccccc1)c1ccccc1,0.901,0.966,1.01,0.993,1.03,0.997,0.982,1.01,1.02,0.964,0.977,0.988,0.97,1.03,1,0.914,1.03,0.999,1.02,0.929
Nc1cccc(Cl)c1Cl,0.928,1.04,1,0.999,1.18,0.999,1.02,0.921,0.999,1.06,1.01,1.04,1.03,0.947,1.1,1.05,0.962,0.991,1.02,0.998
O=C(O)COc1ccccc1,0.969,0.918,0.989,0.944,1.05,1.02,1,1.11,0.988,0.885,0.999,0.981,1,1,1.01,1.03,0.753,1.03,1,0.959
CCNc1nc(Cl)nc(NC(C)C)n1,1.05,0.956,1.01,0.945,0.964,1.01,1.01,1.02,0.944,1.04,1.01,1.02,0.992,1.06,1.03,0.976,1.08,1.07,1.05,0.999
CC(C)Nc1nc(Cl)nc(NC(C)C)n1,0.954,0.825,0.989,0.965,1.14,0.96,1.02,1.07,0.986,0.961,0.958,1.03,0.978,1.07,1.04,0.983,1.06,0.797,1.02,0.968
COC(=O)C(C)Oc1ccc(Oc2ccc(Cl)cc2Cl)cc1 (stereo not given),0.924,0.963,0.951,1.04,0.795,0.986,0.963,0.919,1.01,0.958,0.97,0.99,0.993,1.12,0.953,1.06,0.999,1,0.973,0.96
Nc1nc(N)nc(NC2CC2)n1,0.99,0.989,1.02,1.01,1.04,1,0.991,1.01,1.02,0.999,1,0.982,0.986,1.04,1.04,0.877,0.959,1.04,1.03,1
O=c1oc2ccccc2c(O)c1C(CC(O)c1ccc(-c2ccc(Br)cc2)cc1)c1ccccc1 (stereo not given),1,0.438 (active),0.279 (active),0.563 (active),0.00869 (active),0.733 (active),0.703 (active),0.747 (active),0.327 (active),0.941,0.923,1,0.97,0.883,0.936,0.801,0.838,0.167 (active),0.516 (active),0.25 (active)
Oc1ccccc1Cl,0.985,1.01,0.993,1.01,1.05,0.983,0.988,0.99,0.995,1,0.975,1.01,1.01,0.921,0.994,1.05,0.883,0.906,0.995,1
CNC(=O)Oc1cccc2c1OC(C)(C)C2=O,1.05,1.03,1.03,1.02,1.04,1.02,1.05,1.02,1.01,1.01,1.05,1.03,1.02,1.04,1.15,0.878,1.04,1.02,0.955,0.99
Cc1cccc(C)c1N,0.917,1.04,0.973,1.01,1.03,1.04,1.06,1.04,0.997,0.985,1.02,0.978,0.985,0.997,0.927,1.02,0.936,1.03,1.01,0.999
O=C(NC(=O)c1c(F)cccc1F)Nc1ccc(Oc2ccc(C(F)(F)F)cc2Cl)cc1F,1.02,1.02,0.984,1.02,1.02,1,0.996,1.05,1.02,1.08,1,1.03,1.03,0.994,0.951,1.21,0.974,0.978,0.988,1

SMILES,growth AUC [1],growth AUC [2],growth AUC [3],growth AUC [4],growth AUC [5],growth AUC [6],growth AUC [7],growth AUC [8],growth AUC [9],growth AUC [10],growth AUC [11],growth AUC [12],growth AUC [13],growth AUC [14],growth AUC [15],growth AUC [16],growth AUC [17],growth AUC [18],growth AUC [19],growth AUC [20]
COCC(C)N(C(=O)CCl)c1c(C)csc1C (stereo not given),1.35,1.03,1.01,0.929,1.04,0.973,0.93,0.841,0.847,0.922,1.02,0.976,0.993,1.16,0.825,0.806,1.01,0.822,0.683 (active),1
CCOC(=O)C(O)(c1ccc(Cl)cc1)c1ccc(Cl)cc1,0.996,0.872,0.78 (active),0.951,0.376 (active),0.874,0.991,0.997,1.04,0.978,0.953,1.03,0.968,1.02,0.879,1.03,0.979,0.992,0.823,0.92
CCC(C)Nc1c([N+](=O)[O-])cc(C(C)(C)C)cc1[N+](=O)[O-] (stereo not given),0.988,0.953,0.939,0.98,1.11,0.931,0.945,0.81,0.938,0.959,0.975,1.01,0.939,0.995,1.02,0.938,1.01,1.02,0.919,0.966
[Cl][Sn]([c]1ccccc1)([c]1ccccc1)[c]1ccccc1,0.915,0.0272 (active),0.272 (active),0.0162 (active),0.0164 (active),0.00729 (active),0.0126 (active),0.303 (active),0.849,0.152 (active),0.0492 (active),0.981,0.964,0.0221 (active),0.897,0.383,0.83,0.0358 (active),0.048 (active),0.0101 (active)
O=C(O)COc1nc(Cl)c(Cl)cc1Cl,1.13,0.874,0.989,0.94,1.19,1,0.993,1.04,0.963,0.99,0.867,0.971,1.01,1.15,1.1,0.818,1.01,0.992,0.781,1.01
CC/C(=N\OC/C=C/Cl)C1=C(O)CC(C2CCOCC2)CC1=O (stereo not given),1.04,0.993,1.03,1,1.03,1.02,0.985,1.37,1.01,1.03,1.01,1,1.03,0.996,0.983,0.994,1.1,1.04,0.998,1.02
O=P(O)(O)CCCl,1.07,0.964,1.02,0.986,1.08,1.01,1.03,1.07,0.959,0.973,1.06,1.02,1.02,1.22,1.04,0.975,1.01,1.12,1.01,1
CCOP(=S)(OCC)Oc1cc(C)nc(C(C)C)n1,1.04,1.02,1,1.03,0.972,1.01,1.02,0.972,1.02,0.986,0.982,1,0.992,1.12,1.03,1.02,1.03,0.999,0.924,1
CCOP(=S)(OCC)SCSP(=S)(OCC)OCC,0.958,1,0.949,0.974,1.04,1.01,0.981,1.03,0.995,0.996,0.997,0.983,1.01,0.954,1.04,0.988,1.07,1.01,1,0.997
CCOP(=S)(OCC)Oc1nc(Cl)c(Cl)cc1Cl,0.91,0.999,0.95,1.03,1.07,0.978,1,0.943,1.01,0.986,0.995,1.02,1.01,1.11,0.982,0.992,0.993,1,0.963,0.96
CCCCC(C#N)(Cn1cncn1)c1ccc(Cl)cc1 (stereo not given),1.04,1.02,0.952,0.98,0.861,0.984,0.975,1.04,0.985,0.959,1.02,0.966,0.97,1.01,1.02,0.965,0.916,1.04,1.02,0.988
C#CCN1C(=O)COc2cc(F)c(N3C(=O)C4=C(CCCC4)C3=O)cc21,1.23,1.01,0.994,0.931,1,1,0.959,1.02,0.929,0.944,1.01,0.98,0.984,1.09,0.944,0.883,0.934,0.948,0.855,0.958
O=C1C[C@@H]2OCC=C3CN4CC[C@]56c7ccccc7N1[C@H]5[C@H]2[C@H]3C[C@H]46,0.985,0.968,0.998,0.93,0.898,0.964,1.01,1.09,0.972,0.942,0.984,0.973,0.985,1,0.909,0.928,1.09,1.08,0.988,0.967
CNC(=O)Oc1cccc2c1OC(C)(C)C2O (stereo not given),1.07,1.01,1.04,1.02,1.06,1.01,0.998,0.967,1.03,1.01,1.05,1.01,1.01,1.05,1.15,0.862,1.11,1.02,0.88,1.09
CCOP(=O)(SC(C)CC)N1CCSC1=O (stereo not given),0.9,1.02,0.977,1,1.07,0.992,0.996,1.02,1.02,1.05,1,0.984,0.986,0.862,1.01,0.997,1.01,1.04,1.05,1.01
ClC1=C(Cl)C(Cl)(C2(Cl)C(Cl)=C(Cl)C(Cl)=C2Cl)C(Cl)=C1Cl,1.27,0.926,0.93,0.895,0.809,0.856,0.875,0.94,1,0.823,1.05,1.04,1.01,0.861,1.13,1.01,0.987,1,0.958,0.863
